From PubChem BioAssay
ROCK2 inh: inhibitors of human ROCK2 kinase, primary screen, biochemical, high-throughput, luminescence. hit rate 0.35% among 60,000. purified ROCK2, Kinase-Glo ATP depletion luminescence. inhibition, % at 6 µM;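 active = inhibition above the screen-wide mean inhibition plus 3 SD, cut at about 18% in these data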;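 note: plate controls were DMSO wells for no effect and Y-27632 control wells after no-enzyme background subtraction for full effect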
D1 allo mod: D1 CRE-luciferase signal change, two-sided – cell-based, HEK293 D1, dopamine EC30, D1 allosteric modulator project, primary screen. D(1A) dopamine receptor (Homo sapiens), P21728. dopamine EC30 potentiation; actives deviate in either direction. hit rate 5.9% among 58,000. B-score at 10 µM;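 active = luminescence count or its row- and column-corrected plate score outside the 99.7% band of the plate's sample wells, on either side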
Target sequence (P21728 whole entry, looked up): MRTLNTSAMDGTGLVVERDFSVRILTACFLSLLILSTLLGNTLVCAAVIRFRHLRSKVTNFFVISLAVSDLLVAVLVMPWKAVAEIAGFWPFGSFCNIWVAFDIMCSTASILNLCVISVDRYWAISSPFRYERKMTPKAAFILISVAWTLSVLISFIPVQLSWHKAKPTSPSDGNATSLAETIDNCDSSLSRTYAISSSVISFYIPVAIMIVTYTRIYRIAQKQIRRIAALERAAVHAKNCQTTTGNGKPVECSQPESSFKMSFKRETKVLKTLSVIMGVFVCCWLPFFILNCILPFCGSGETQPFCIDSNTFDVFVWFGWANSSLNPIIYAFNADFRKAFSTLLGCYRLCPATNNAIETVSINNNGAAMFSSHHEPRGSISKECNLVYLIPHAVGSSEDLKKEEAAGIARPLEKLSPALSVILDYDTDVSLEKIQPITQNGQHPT
DAT uptake mod: changed hDAT dopamine uptake under cocaine IC80, either direction, primary screen, cocaine antagonist project, cell-based, LLC-PK1 hDAT, [14C]-dopamine uptake, MLSMR; Sodium-dependent dopamine transporter (Homo sapiens), Q01959; LLC-PK1 hDAT cells, [14C]-dopamine uptake with cocaine IC80; actives deviate in either direction; B-score at 10 µM; hit rate 1.3% among 110,000;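 active = Z score or B-score, a plate-position-corrected score, falls beyond the plate's 99.7% confidence bounds, in either direction; inactive = both scores lie inside the 99.7% bounds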;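 note: scored against the spread of the other compound wells on the same plate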
PKA inh: inhibitors of human PKA kinase activity, primary screen, biochemical, ATP-depletion luminescence, Kemptide substrate; cAMP-dependent protein kinase catalytic subunit alpha (Homo sapiens), P17612; PKA Kemptide phosphorylation, Kinase-Glo ATP luminescence; inhibition, % at 6 µM; hit rate 0.1% among 65,000; AID 524, 2006;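 active = inhibition above the screen-wide mean inhibition plus 3 SD, cut at about 21% in these data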
JNK3 inh: JNK3 kinase activity inhibitors, primary screen, biochemical, human, purified enzyme; inhibition, % at 8 µM; hit rate 0.61% among 60,000; HTS; AID 746, 2007; in the data active = inhibition above about 17%;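 note: 0% = DMSO and 100% = reference inhibitor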
An asterisk follows results filed as active; . = no result given. Many of the other results were omitted from the sample, so hits are more common in it than they were.

SMILES | ROCK2 inh | D1 allo mod | DAT uptake mod | PKA inh | JNK3 inh
O=C(Nc1ccc2c(c1)OCCO2)c1cccnc1 | 4 | -3.2* | 0.018 | 9 | -4
CCc1ccc(CNc2ccc(O)cc2)cc1 | 7 | -0.78 | 2.9* | 10 | -1
COc1ccccc1OCC(O)Cn1c(=N)n(CCN2CCCCC2)c2ccccc21 (configuration not stated) | . | -2.5* | 0.00071 | 0 | .
COc1cccc(-c2cc(C(=O)Nc3cnn(Cc4ccccc4C)c3)no2)c1 | -2 | -0.36 | . | 0 | 5
CCc1ccc(OCc2nc(-c3ccccn3)no2)c(Br)c1 | 4 | -5* | -0.92 | 0 | -5
Cn1c(CN2CCCC2)nc2cc(NS(=O)(=O)c3ccccc3)ccc21 | 6 | 0.025 | 0.74 | 14 | -2
COc1cc(C(=O)NCc2cn3ccccc3n2)cc(OC)c1OC | 4 | 0.49 | 0.98 | 8 | 58*
Brc1ccc2[nH]ncc2c1 | 30* | 0.2 | 0.91 | 12 | 7
CCOc1ccc(NC(=O)N2CCC(n3c(=O)[nH]c4ccccc43)CC2)cc1 | 8 | . | 2.8* | 9 | -1
CCc1c(C)nc2cc(-c3cc(OC)cc(OC)c3)nn2c1N1CCCC1 | -1 | 0.71 | 1.7 | -2 | 9
O=C(Nc1ccc(CN2CCOCC2)cc1)c1ccccc1F | . | . | -1.2 | . | .
CN1CC=C2C(C#N)=C(N)C(C#N)(C#N)C(c3cccc(Cl)c3Cl)C2C1 (configuration not stated) | 5 | -4.7* | -0.72 | 10 | 4
CCOc1ccc(Nc2oc(-c3cccc(Cl)c3)nc2C#N)cc1 | . | . | -0.057 | . | .
CCSc1nc(N)c(C#N)c(-c2ccco2)c1C#N | . | . | -0.54 | . | .
O=C(c1cccn2c(=O)c3ccccc3nc12)N1CCN(Cc2ccc3c(c2)OCO3)CC1 | . | -0.54 | 3.2* | 1 | .
Cc1c(Br)c([N+](=O)[O-])nn1C(C)C(=O)NCc1cccs1 (configuration not stated) | . | . | -9.4* | . | .
Cc1c(C(=O)NCCN2CCOCC2)oc2ccc(S(=O)(=O)N3CCCCCC3)cc12 | . | -0.59 | 2* | -5 | .
COc1ccc(C2=NOC(C)(c3nnc(-c4ccc(F)cc4)o3)C2)cc1 (configuration not stated) | . | . | -0.57 | . | .
O=C(CCCn1c(=O)[nH]c2ccccc2c1=O)N1CCN(c2ccccn2)CC1 | 0 | -0.76 | . | 6 | 12
Cn1nc(-c2ccc(Cl)cc2)c2cc(C(=O)NCCN3CCOCC3)sc21 | 3 | -0.75 | 2.6* | -1 | 10
COC1=C(N)C(=O)c2nc(-c3nc(C(=O)O)c(C)c(-c4ccc(OC)c(OC)c4O)c3N)ccc2C1=O | . | . | -4.1* | . | .
COc1cc(C(=O)OCC(=O)Nc2c(F)c(F)c(F)c(F)c2F)cc(OC)c1OC | 1 | 1.2 | 3.7* | 6 | 7
COCCN1Cc2cccc(C(=O)Nc3c(C)cc(C)cc3C)c2C1=O | -2 | 0.22 | 0.68 | -2 | -5
COc1c(F)c(F)c(C(=O)Nc2ccc(N3CCN(Cc4ccccc4)CC3)cc2)c(F)c1F | . | . | -0.25 | . | .
COc1ccc(Nc2ccc3c(c2)=NC2(CCCCC2)[N+]=3[O-])cc1 | . | -2.7* | 0.53 | . | .
SMILES | ROCK2 inh | D1 allo mod | DAT uptake mod | PKA inh | JNK3 inh
CCCCOC(=O)c1[nH]c2c(c1C)C(=O)CC(c1cc(OC)c(OC)c(OC)c1)C2 (configuration not stated) | 2 | -3.4* | 1.2 | 11 | -7
O=C(Nc1ccc(N2CCCC2)cc1)c1cccc(F)c1 | -3 | -4.9* | 0.52 | 4 | -28
CSc1ccc(CNc2ccc(Cl)cc2)cc1 | . | . | -0.58 | . | .
Cc1oc2cc3c(C(=O)OCCN(C)C)c(C)oc3cc2c1C(=O)OCCN(C)C | 1 | -3.4* | . | 9 | -7
CCOC(=O)c1cnc(SC2CC(=O)N(c3ccccc3)C2=O)nc1N (configuration not stated) | . | . | -1.2 | . | .
CCOC(=O)/C=C1\NC(C)(C)Cc2cc(OC)c(OC)cc21 | . | . | 0.74 | . | .
CCc1cc2c(CN3CCN(C)CC3)cc(=O)oc2cc1O | 10 | -0.82 | -9.5* | 3 | 8
COCc1cc(C)nc2sc(C(=O)Nc3nccs3)c(N)c12 | 4 | 0.59 | 0.64 | 9 | -4
O=S(=O)(c1ccc(S(=O)(=O)N(Cc2ccc(F)cc2)C2CCCC2)cc1)N1CCCC1 | -3 | -0.72 | -0.67 | -4 | 2
CCc1nn2cc(-c3ccccc3)nc2s1 | -12 | -8.3* | -0.54 | -2 | 3
NC(=O)c1cc2n(n1)C(C(F)(F)F)CC(c1ccco1)N2 (configuration not stated) | 4 | -0.17 | -0.094 | -1 | 0
Fc1ccccc1N1CCN(CCCNc2ccc3nncn3n2)CC1 | 1 | -6.1* | -0.66 | 2 | -1
c1nc(NCC2CCCO2)c2[nH]cnc2n1 (configuration not stated) | . | 0.45 | 0.24 | 16 | .
COc1ccc(-c2cc(C(F)(F)F)n3nc(C(=O)N4CCCCC4)cc3n2)cc1OC | . | . | 1 | . | .
CCOC(=O)c1cc(C#N)c(SCc2ccc(C#N)cc2)nc1C | 9 | 1.4 | -0.98 | 7 | 4
Cc1sc2ncnc(Sc3nnc4sc5ccccc5n34)c2c1C | . | 0.71 | . | -1 | .
Cc1ccccc1Nc1nc(-c2sc(NC(=O)c3ccccc3)nc2C)cs1 | . | . | 2.5* | . | .
Fc1ccc2c(c1)C1C=CCC1C(c1cc3c(cc1Br)OCO3)N2 (configuration not stated) | . | . | -0.59 | . | .
COc1ccc(S(=O)(=O)N(C)CC(=O)Nc2c(F)cccc2F)cc1 | -1 | 0.31 | 0.03 | -2 | 2
CCOC(=O)CCC(NC(=O)c1ccc(NCN2C(=O)CCC2=O)cc1)C(=O)OCC (configuration not stated) | 2 | 0.18 | -0.75 | 3 | -4
COc1ccc(OC)c(S(=O)(=O)N2CCCCCC2)c1 | 5 | 0.44 | -2.4* | 7 | -1
O/N=C1/CC/C(=N\O)c2nn(-c3ccccc3)nc21 | 2 | 0.51 | -8* | 6 | 8
CC1(CC(=O)N/N=C/c2ccc(OCc3ccc(Cl)cc3Cl)cc2)OCCCO1 | . | . | 3.4* | . | .
COc1ccc(C2N3CC4(C)CN2CC(C)(C3)C4)cc1OC (configuration not stated) | . | . | -7.5* | 5 | .
COc1ccc(Nc2nc(N)nc(CSc3nnc(N)s3)n2)cc1 | . | . | 1.1 | . | .
SMILES | ROCK2 inh | D1 allo mod | DAT uptake mod | PKA inh | JNK3 inh
COC(=O)c1[nH]c2ccc(Br)cc2c1NC(=O)CN1CCN(C2CCCCC2)CC1 | 2 | 0.11 | 2.9* | 2 | -4
O=C(Cc1ccc(-n2cccc2)cc1)NCc1cccs1 | -5 | 0.31 | -0.37 | -5 | 1
CN(C(=O)c1ccc2c(=O)n3c(nc2c1)CCCCC3)c1ccccc1 | 2 | -0.69 | -0.56 | 0 | -3
O=C(COc1ccc(Cl)cc1Cl)N(Cc1ccco1)C1CCS(=O)(=O)C1 (configuration not stated) | -2 | 0.24 | 2.9* | 2 | 1
COC(=O)[C@@H]1C[C@@]2(O)[C@@H](O)[C@@H](O)[C@@H](O)C[C@H]2N1C/C=C/c1ccccc1 | . | . | -1 | . | .
CCCCn1c(CCC(=O)O)nc2c1c(=O)[nH]c(=O)n2CCC | . | . | 0.71 | . | .
